Data reported in article PMC4336329 (PLoS ONE, 2015).
Hit rate of the full screen: of about 310,000 compounds, about 14,000 (4.5%) showed an effect of 50% or more. The effect is printed as a negative number. The sample holds strong results, similar compounds and a random draw of the others, so the mix is not that of the screen.

target: human ether-à-go-go-related gene (hERG) potassium channel (human, UniProt Q12809); assay: primary screen, population patch clamp on CHO cells stably expressing hERG; higher = less effect of the substance
Sequence (Q12809 whole entry, looked up): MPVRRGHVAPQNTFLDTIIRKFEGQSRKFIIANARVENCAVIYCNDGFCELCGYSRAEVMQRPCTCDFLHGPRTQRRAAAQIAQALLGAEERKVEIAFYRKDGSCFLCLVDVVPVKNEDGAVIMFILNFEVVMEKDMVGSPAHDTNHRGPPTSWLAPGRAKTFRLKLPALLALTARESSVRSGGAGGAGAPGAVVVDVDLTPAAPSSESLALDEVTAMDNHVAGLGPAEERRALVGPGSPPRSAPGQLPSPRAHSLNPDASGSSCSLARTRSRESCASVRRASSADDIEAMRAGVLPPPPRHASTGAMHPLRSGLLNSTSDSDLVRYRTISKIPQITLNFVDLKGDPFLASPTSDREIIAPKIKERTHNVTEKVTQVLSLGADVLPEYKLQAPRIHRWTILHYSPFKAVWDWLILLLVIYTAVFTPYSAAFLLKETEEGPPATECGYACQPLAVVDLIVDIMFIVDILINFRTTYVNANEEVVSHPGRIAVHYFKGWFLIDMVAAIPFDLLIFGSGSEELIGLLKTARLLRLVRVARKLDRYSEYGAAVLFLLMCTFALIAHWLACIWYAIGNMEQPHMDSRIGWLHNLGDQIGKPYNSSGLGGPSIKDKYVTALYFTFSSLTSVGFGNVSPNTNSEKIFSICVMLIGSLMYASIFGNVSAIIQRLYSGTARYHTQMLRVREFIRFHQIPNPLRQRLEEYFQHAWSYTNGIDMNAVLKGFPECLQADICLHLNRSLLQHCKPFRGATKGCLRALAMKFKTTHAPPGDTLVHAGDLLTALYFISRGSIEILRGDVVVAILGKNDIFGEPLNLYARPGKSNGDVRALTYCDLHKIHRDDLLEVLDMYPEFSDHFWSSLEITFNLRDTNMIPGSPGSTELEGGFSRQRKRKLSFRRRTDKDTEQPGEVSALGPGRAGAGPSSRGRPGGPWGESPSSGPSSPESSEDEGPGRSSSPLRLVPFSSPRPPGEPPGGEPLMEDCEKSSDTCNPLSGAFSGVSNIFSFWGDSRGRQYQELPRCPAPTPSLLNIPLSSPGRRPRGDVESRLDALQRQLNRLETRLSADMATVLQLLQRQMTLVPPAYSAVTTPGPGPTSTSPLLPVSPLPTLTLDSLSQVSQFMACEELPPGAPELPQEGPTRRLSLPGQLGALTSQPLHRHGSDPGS
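Further: peak tail current of the secondary pulse compared with the same well before compound.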

Row | SMILES | hERG current change (%, negative = inhibition) at 10uM [%]
1 | O=C(CN1CCCCCC1)Nc1ccc(Br)cc1 | -32.3
2 | CC(C)c1onc(C(=O)N2CCN(c3ccccc3)CC2)c1[N+](=O)[O-] | 14.1
3 | S=c1[nH]nc(COc2ccc(Cl)cc2)n1C1CCCCC1 | 14.3
4 | O=C(NCCCN1CCOCC1)/C(=C/c1ccco1)NC(=O)c1ccccc1 | 1.44
5 | CCOc1ccccc1NC(=O)NNS(=O)(=O)c1cc(C)ccc1C | 6.71
6 | COc1ccccc1Nc1nc(N)nc(CN2CCC(Cc3ccccc3)CC2)n1 | -84.5
7 | C=CCOc1ccc(/C=N/NC(=O)C(C)Sc2ccccn2)cc1OCC (stereo not shown) | 20.6
8 | O=C(c1cccc([N+](=O)[O-])c1)N1CCN(c2cccc(Cl)c2)CC1 | -57.4
9 | Cc1cccc(Nc2ncnc3nc[nH]c23)c1C | -12.5
10 | C=COCCn1c(=N)n(CCC)c2ccccc21.Cl | -28.3
11 | Cc1c(Cl)cccc1NC(=O)Nc1ccn(C)n1 | 5.52
12 | CN1CC(C(=O)c2ccc(F)cc2)C(c2c(F)cccc2Cl)C1 (stereo not shown) | -65.7
13 | CC(=O)c1ccc(N2CCN(C(=O)c3ccc4ccccc4n3)CC2)cc1 | -43.1
14 | Cc1cc(C)c(C)c(OCC(O)CN2CCN(c3ccccn3)CC2)c1.Cl (stereo not shown) | -54.4
15 | CCN1CCN(Cc2cc(=O)oc3cc(C)cc(C)c23)CC1 | -68.1
16 | O=C(NCc1nc2ccccc2[nH]1)c1cccc(S(=O)(=O)N2CCCCC2)c1 | 13.9
17 | COc1cccc(OC)c1C(=O)Nc1cc(C)on1 | 7.22
18 | CC(C)(C)c1ccc(-c2noc(CCC(N)=O)n2)cc1 | -11
19 | CCNC(=S)N(CCc1ccc(OC)c(OC)c1)Cc1cc2cc(OC)ccc2[nH]c1=O | -56.9
20 | COc1ccc(Br)cc1/C=N/NC(=O)C(c1ccncc1)N1CCOCC1 (stereo not shown) | 7.87
21 | Cc1ccc(C(=O)NCCc2cccs2)cc1 | 7.84
22 | C/C(=C1/SC(=S)N(CCC(=O)O)C1=O)c1ccc(O)cc1 | 9.74
23 | COc1ccc(/C=N/NC(=O)c2cccnc2)cc1O | 11.1
24 | COC(=O)[C@@H]1C[C@@]2(O)[C@H](O)[C@H](O)[C@H](O)C[C@H]2N1Cc1ccc(C(F)(F)F)cc1 | 13.2
25 | CCN(CC)c1ccc(N)cc1S(=O)(=O)Nc1ccc(OC)cc1 | -4.91
26 | CS(=O)(=O)N1CCC(C(=O)Nc2cc(Cl)cc(Cl)c2)CC1 | 4.85

Row | SMILES | hERG current change (%, negative = inhibition) at 10uM [%]
27 | COc1ccc(C(CNCC(=O)Nc2ccccc2F)N(C)C)cc1.O=C(O)C(=O)O (stereo not shown) | -35.1
28 | CC(NC(=O)CSc1nc(=O)cc(N)n1CCc1ccccc1)c1ccccc1 (stereo not shown) | 1.91
29 | Cc1cccc(N2CCN(C(=O)c3ccc(CNc4c(N5CCC(C)CC5)c(=O)c4=O)cc3)CC2C)c1 (stereo not shown) | -10.4
30 | Cc1nn(C)c(C)c1S(=O)(=O)N1CCCC(C(=O)NCCc2ccc(Cl)cc2)C1 (stereo not shown) | -0.523
31 | CC(=O)NCCCC(=O)NN1C(=S)N(Cc2ccccc2)C(=O)C1CC(=O)Nc1cccc(C)c1 (stereo not shown) | 8.8
32 | CC1CN(c2ccc([N+](=O)[O-])cc2C#N)CC(C)O1 (stereo not shown) | -48.6
33 | CC1CCC(C(C)C)C(OCC(O)CN2CCN(Cc3ccccc3)CC2)C1.Cl (stereo not shown) | -66.5
34 | Nc1c(C(=O)Nc2ccc(F)cc2)sc2nc(-c3ccco3)ccc12 | -9.67
35 | Cc1ccc(/C=C(/NC(=O)c2ccccc2)C(=O)NCCc2c[nH]c3ccccc23)o1 | -21.3
36 | Cc1sc2ncn(CC(=O)NCc3ccco3)c(=O)c2c1-c1ccccc1 | -11.8
37 | CC(C)Sc1nc(N)c2c3c(sc2n1)CN(C)CC3 | -34
38 | Cc1cccc(N2CCN(C(=O)CCCSc3nc4ccccc4[nH]3)CC2)c1C | -17.4
39 | CCCCN(CC)S(=O)(=O)c1ccc(C(=O)N(CCCN(C)C)c2nc3cc(C)cc(C)c3s2)cc1.Cl | -73
40 | Cc1ccc(Nc2nc(NCc3ccco3)c3ccccc3n2)cc1.Cl | 16.9
41 | CCCCCn1c(=NC(=O)c2cccnc2)c(C#N)cc2c(=O)n3cccc(C)c3nc21 | -54.8
42 | Nc1nc(CN2CCN(c3ccc(F)cc3)CC2)nc(N2CCCc3ccccc32)n1 | -52.9
43 | CC1(C)CC(=O)C2=C(C1)NC(=O)C21C(C(=O)OC(C)(C)C)=C(N)Oc2ccc(Br)cc21 (stereo not shown) | -13.1
44 | Cc1ccccc1S(=O)(=O)Nc1nc2ccccc2nc1N1CCOCC1 | 7.22
45 | CCOc1ccccc1C1CC(c2ccc(F)cc2)Nc2nc(N)nn21 (stereo not shown) | -48.1
46 | O=C(CCc1nnc2ccc(NCc3ccco3)nn12)N1CCN(c2ccccc2F)CC1 | -20.5
47 | COc1ccc(Cl)cc1NC(=O)C(C)Sc1nnc(C2CC2)n1C1CC1 (stereo not shown) | -69.5
48 | Cc1cc(C)n(CC(=O)NNC(=O)COc2ccc(Cl)cc2Cl)n1 | 3.06
49 | COCCNc1nc(N)c([N+](=O)[O-])c(NC2CCCCC2)n1 | 4.56
50 | CCN1CCN(Cc2nc3cc(NC(=O)COc4ccc([N+](=O)[O-])cc4)ccc3n2C)CC1 | -18.7
51 | CCCN1CCC(=O)N([C@H](CO)c2ccccc2)CC1 | 9.36
52 | O=C(COC(=O)CCC1CCCC1)Nc1ccc(Cl)cn1 | 15.2

Row | SMILES | hERG current change (%, negative = inhibition) at 10uM [%]
53 | CCN(CC)c1ccc(CN2CCCCCC2)cc1 | -20.4
54 | Cc1ccc2c(C(=O)CN3CCCCC3)c(C)[nH]c2c1 | -11.1
55 | Cc1ccn(CCNC(=O)C2CCC(=O)N(CCc3ccc(Cl)cc3)C2)n1 (stereo not shown) | -55.3
56 | CSc1cccc(NC(=O)C2CCN(S(=O)(=O)c3cnc[nH]3)CC2)c1 | 9.39
57 | Cc1ccc(S(=O)(=O)NCCC(=O)Nc2ccc(C)c(Cl)c2)cc1C | -1.46
58 | CCOC(=O)Cc1[nH]nc2c1C(c1cccc(OC)c1OC)C(C#N)=C(N)O2 (stereo not shown) | -0.21
59 | COCc1[nH]nc2c1C(c1c(F)cccc1Cl)C(C#N)=C(N)O2 (stereo not shown) | -3.01
60 | CCOC(=O)CCNC(C)C1COc2ccccc2O1.O=C(O)C(=O)O (stereo not shown) | 1.93
61 | CCc1ccc(C(=O)COC(=O)CNC(=O)c2ccco2)cc1 | -18.2
62 | CCCCn1c(=O)c(CCC(=O)OCC(=O)NC(=O)NCCC(C)C)nc2ccccc21 | -9.31
63 | CCOCCCn1c(=N)c(S(=O)(=O)c2ccccc2)cc2c(=O)n3cc(C)ccc3nc21 | -19.1
64 | CCN(CC)CCN(C(=O)c1ccc(C(=O)c2ccccc2)cc1)c1nc2ccc(OC)cc2s1.Cl | -45.9
65 | Cl.OC(CNCC1COc2ccccc2O1)COc1ccc(Cl)cc1 (stereo not shown) | -56.2
66 | CC(=O)Nc1nc2c(c3c1c(=O)oc1ccccc13)CCCCC2 | -7.1
67 | CCOc1ccc(OCCC(=O)N(CC)CC(=O)Nc2c(F)cccc2F)cc1 | -60.2
68 | CCc1ccc(OCC(=O)N(Cc2cccs2)C2CCS(=O)(=O)C2)cc1 (stereo not shown) | -47.8
69 | CN1CCN(C(=O)COc2ccc3ccccc3c2)CC1 | -3.47
70 | Cc1ccc(C(=O)CCC(=O)OCC(=O)Nc2ccc3[nH]c(=O)[nH]c3c2)cc1 | 14
71 | Fc1ccc(OCCOCCN2CCCC2)cc1 | -12.6
72 | CN1CCc2c(c3ccccc3n2Cc2ccccc2)C1.Cl | -71.2
73 | O=C(O)C(=O)O.c1ccc(-c2ccccc2OCCCN2CCOCC2)cc1 | -37.1
74 | Cc1cc(C)cc(-n2ncc3c2CCCC3NC(=O)C2CCC2)c1 (stereo not shown) | -76
75 | Cc1ccc(C(C)C)c(OCC(=O)Nn2c(=O)[nH]c3ccccc3c2=O)c1 | -12.6
76 | O=C(c1ccccc1)N1CCC(c2nc(-c3ccc(S(=O)(=O)N4CCOCC4)cc3)no2)CC1 | -60.8
77 | Cc1ccc(S(=O)(=O)N(CC(=O)NCc2ccncc2)Cc2ccccc2F)cc1 | -78.6
78 | O=C(c1cc2sccc2n1Cc1ccccc1)N1CCN(c2nc3ccccc3s2)CC1 | -17

Row | SMILES | hERG current change (%, negative = inhibition) at 10uM [%]
79 | Cc1ccccc1OCC(=O)Nc1cccc(S(=O)(=O)NC2=NCCCCC2)c1 | -7.89
80 | COc1ccc(/C=N/NC(=O)c2ccccc2)cc1OS(=O)(=O)c1ccccc1 | -3.53
81 | O=C(NC1CS(=O)(=O)CC1NCc1ccco1)c1ccccc1 (stereo not shown) | 2.09
82 | CCN(CC)CCCSc1nc2ccccc2s1.O=C(O)C(=O)O | -31.9
83 | COc1ccc(C2Nc3ccccc3C(=O)N2NC(C)=O)c(OC)c1 (stereo not shown) | 14.3
84 | CCN1CCN(CC(O)COc2ccc(Cl)cc2)CC1.Cl (stereo not shown) | -36.2
85 | Cc1cc(-n2c(SCC(=O)NCCC3=CCCCC3)nc3n[nH]c(C)c3c2=N)ccc1Cl | 4.5
86 | COc1cccc(Nc2cc(C)c3ccccc3n2)c1 | 6.21
87 | CCN1CCN(c2nc3c(c(=O)[nH]c(=O)n3C)n2Cc2ccccc2)CC1 | -27.7
88 | CCOC(=O)c1[nH]ncc1CN1CCCC(C(=O)c2ccc(OC)cc2C)C1 (stereo not shown) | -49.4
89 | OC(C#CCCN1CCCCC1)(c1ccccc1)c1ccccc1 | -53.8
90 | C=CCc1ccc(OCCCCCN2CCOCC2)c(OC)c1.O=C(O)C(=O)O | -18.1
91 | CCc1ccc2[nH]c(=O)c(-c3ccccc3)c(O)c2c1 | 17.5
92 | COc1ccc(C(=O)C2CCCN(C(=O)c3cc(C(C)C)no3)C2)cc1F (stereo not shown) | -56.9
93 | CCN1C(=O)C(CC(=O)Nc2ccc(OC)cc2)N(CCc2ccccc2)C1=S (stereo not shown) | -1.28
94 | CCCN1C2CCCC1CC(NC(=S)Nc1cccc(C)c1)C2 (stereo not shown) | -44.5
95 | CC(C)(O)C#Cc1ccc(CN2CCN(Cc3ccsc3)C(CCO)C2)cc1 (stereo not shown) | -21.6
96 | CCOC(=O)C1(CCOc2ccccc2)CCN(C(=O)c2cncs2)CC1 | -70.7
97 | c1coc(Cn2c(-c3ccco3)nc3ccccc32)c1 | -10
98 | COc1ccc(CCNC(=O)c2ccc(N3CCCC3=O)cc2)cc1OC | 15.3
99 | CC1CCCCN1S(=O)(=O)c1ccc(C(=O)N(CCCN(C)C)c2nc3ccc(Br)cc3s2)cc1.Cl (stereo not shown) | -37
100 | Cc1nn(S(=O)(=O)c2ccc(Cl)cc2)c(C)c1S(=O)(=O)N1CCOCC1 | 20.9
101 | O=C(O)C(=O)O.c1ccc(CCNC2CCCCCC2)cc1 | -4.67
102 | CC(C)Cc1nnc(NC(=O)C23CC4CC(CC(C4)C2)C3)s1 | 5.58
103 | COc1ccccc1OCC(=O)NCCS(=O)(=O)N1CCN(c2ccccc2)CC1 | -44.4
